Laboratory results as given in PMC7862700, “An all-to-all approach to the identification of sequence-specific readers for epigenetic DNA modifications on cytosine”.

Key:
Experiment in all cases: DAPPL (digital affinity profiling via proximity ligation, sequencing); 10 mM Tris-HCl pH 7.5, 50 mM NaCl, 1 mM DTT, 4% glycerol, room temperature, 30 min; GST-TFs on glutathione beads, 16-mer random dsDNA library, 0.1% formaldehyde crosslink after washing; high values mean tight binding
Conditions in all cases: protein: recombinant; tags: N-terminal GST; dsDNA, one strand shown
ELK1 = molecular target: T1, ELK1 (Homo sapiens, UniProt P19419 1-428)
T1 sequence: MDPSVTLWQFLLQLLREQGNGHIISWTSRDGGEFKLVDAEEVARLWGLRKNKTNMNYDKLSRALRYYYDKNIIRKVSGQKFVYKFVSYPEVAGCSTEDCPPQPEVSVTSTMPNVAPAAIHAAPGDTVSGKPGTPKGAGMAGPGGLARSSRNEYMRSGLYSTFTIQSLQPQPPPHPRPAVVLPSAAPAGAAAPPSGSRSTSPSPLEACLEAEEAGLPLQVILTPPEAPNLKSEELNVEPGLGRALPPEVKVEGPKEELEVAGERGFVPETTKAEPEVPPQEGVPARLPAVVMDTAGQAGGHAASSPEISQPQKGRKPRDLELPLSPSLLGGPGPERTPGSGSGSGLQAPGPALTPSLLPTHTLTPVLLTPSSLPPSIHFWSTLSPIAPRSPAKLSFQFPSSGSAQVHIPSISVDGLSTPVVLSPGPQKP
How it was run: (§1)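 A tag-only sample was pooled with DNA-barcoded human transcription factors that had been expressed in yeast as GST fusions and captured on glutathione beads. The pools were incubated for 30 min at room temperature with 200 nmole of a random double-stranded 16-mer DNA library in Tris/NaCl/DTT/glycerol buffer, then washed, crosslinked with 0.1% formaldehyde, proximity-ligated (BsaI/T4 ligase, 1 h, 37 °C), PCR-amplified and sequenced on an Illumina NextSeq500. Binding signal is each hexamer's read frequency for a factor divided by its frequency for the tag-only sample.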

GABPA = molecular target: T2, GABPA (Homo sapiens, UniProt Q06546 1-454)
T2 sequence: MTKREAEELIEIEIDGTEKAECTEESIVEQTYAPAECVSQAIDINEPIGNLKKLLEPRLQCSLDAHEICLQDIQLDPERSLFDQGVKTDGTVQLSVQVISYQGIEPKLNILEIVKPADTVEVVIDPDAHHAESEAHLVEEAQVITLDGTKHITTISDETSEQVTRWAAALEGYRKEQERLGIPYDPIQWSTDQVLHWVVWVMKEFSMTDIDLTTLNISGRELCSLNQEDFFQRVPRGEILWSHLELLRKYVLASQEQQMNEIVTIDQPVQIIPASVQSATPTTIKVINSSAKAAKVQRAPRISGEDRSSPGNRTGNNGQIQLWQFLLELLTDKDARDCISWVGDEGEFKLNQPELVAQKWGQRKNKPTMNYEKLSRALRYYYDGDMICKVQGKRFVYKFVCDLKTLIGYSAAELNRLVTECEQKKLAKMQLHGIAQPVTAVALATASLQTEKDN
How it was run: as §1

ELF1 = ELF1 (Homo sapiens, UniProt P32519 1-619)
How it was run: as §1

EHF = molecular target: T3, EHF (Homo sapiens, UniProt Q9NZC4 1-300)
T3 sequence: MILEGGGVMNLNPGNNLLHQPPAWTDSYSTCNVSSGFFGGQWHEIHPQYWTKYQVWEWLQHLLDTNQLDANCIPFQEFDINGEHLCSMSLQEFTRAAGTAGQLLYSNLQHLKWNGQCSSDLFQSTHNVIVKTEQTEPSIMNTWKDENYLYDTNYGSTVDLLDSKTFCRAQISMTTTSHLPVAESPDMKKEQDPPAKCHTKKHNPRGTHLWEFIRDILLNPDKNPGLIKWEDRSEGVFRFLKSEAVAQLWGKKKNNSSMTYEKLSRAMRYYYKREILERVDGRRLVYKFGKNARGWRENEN
How it was run: as §1

SPIB = SPIB (Homo sapiens, UniProt Q01892 1-262)
How it was run: as §1

FEV = molecular target: T4, FEV (Homo sapiens, UniProt Q99581 1-238)
T4 sequence: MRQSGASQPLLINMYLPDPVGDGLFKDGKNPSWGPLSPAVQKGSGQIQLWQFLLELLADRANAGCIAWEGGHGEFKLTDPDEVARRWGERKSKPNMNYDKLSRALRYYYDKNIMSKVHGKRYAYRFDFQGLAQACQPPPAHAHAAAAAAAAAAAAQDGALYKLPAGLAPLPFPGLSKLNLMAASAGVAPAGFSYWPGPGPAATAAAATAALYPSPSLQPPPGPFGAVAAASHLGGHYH
How it was run: as §1

ETV5 = ETV5 (Homo sapiens, UniProt P41161 1-510)
How it was run: as §1

ELF4 = ELF4 (Homo sapiens, UniProt Q99607 1-663)
How it was run: as §1

ELK4 = molecular target: T5, ELK4 (Homo sapiens, UniProt P28324-2 1-405)
T5 sequence: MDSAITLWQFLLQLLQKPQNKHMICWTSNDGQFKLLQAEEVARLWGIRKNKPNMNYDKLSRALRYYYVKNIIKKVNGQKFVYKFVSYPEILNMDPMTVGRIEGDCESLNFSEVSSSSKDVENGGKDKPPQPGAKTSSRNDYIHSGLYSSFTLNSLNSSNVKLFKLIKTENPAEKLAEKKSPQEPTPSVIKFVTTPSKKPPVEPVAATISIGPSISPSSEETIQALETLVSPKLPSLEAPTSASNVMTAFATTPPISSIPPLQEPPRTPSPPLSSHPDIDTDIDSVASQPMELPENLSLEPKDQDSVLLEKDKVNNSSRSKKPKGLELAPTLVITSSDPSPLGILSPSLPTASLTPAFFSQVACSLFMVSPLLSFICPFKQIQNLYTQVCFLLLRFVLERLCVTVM
How it was run: as §1

ETV2 = molecular target: T6, ETV2 (Homo sapiens, UniProt O00321 1-342)
T6 sequence: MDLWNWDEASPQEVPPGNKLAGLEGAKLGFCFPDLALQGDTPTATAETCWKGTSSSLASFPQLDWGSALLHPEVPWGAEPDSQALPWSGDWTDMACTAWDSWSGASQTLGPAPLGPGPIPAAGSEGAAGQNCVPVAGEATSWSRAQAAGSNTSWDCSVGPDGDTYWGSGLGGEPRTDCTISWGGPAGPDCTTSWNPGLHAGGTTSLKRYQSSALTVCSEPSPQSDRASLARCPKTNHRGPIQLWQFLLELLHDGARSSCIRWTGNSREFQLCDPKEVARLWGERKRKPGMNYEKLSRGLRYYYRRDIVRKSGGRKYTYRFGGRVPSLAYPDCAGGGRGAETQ
How it was run: as §1

ELF3 = molecular target: T7, ELF3 (Homo sapiens, UniProt P78545 1-371)
T7 sequence: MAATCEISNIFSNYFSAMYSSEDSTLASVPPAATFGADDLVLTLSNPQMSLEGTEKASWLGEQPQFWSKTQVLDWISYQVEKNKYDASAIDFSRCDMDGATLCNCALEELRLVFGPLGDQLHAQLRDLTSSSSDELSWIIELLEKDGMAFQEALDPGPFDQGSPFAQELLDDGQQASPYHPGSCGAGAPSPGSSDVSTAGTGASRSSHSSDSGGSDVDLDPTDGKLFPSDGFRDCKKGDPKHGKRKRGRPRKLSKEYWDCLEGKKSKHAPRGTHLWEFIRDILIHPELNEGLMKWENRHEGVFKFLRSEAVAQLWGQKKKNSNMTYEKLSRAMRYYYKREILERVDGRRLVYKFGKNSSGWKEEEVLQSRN
How it was run: as §1

ETV1 = ETV1 (Homo sapiens, UniProt P50549 1-477)
How it was run: as §1

ETS2 = molecular target: T8, ETS2 (Homo sapiens, UniProt P15036 1-469)
T8 sequence: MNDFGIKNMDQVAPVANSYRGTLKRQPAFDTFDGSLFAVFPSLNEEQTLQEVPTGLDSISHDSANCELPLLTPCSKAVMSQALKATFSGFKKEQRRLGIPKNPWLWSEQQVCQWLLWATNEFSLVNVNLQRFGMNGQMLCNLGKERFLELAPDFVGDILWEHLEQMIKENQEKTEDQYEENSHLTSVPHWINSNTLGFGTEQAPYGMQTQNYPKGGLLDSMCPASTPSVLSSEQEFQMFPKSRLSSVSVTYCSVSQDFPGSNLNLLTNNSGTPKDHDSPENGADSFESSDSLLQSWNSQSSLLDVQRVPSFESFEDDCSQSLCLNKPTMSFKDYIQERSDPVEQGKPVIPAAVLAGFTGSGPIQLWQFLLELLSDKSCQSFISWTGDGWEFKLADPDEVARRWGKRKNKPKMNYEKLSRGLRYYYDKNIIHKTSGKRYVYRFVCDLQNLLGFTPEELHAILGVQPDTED
How it was run: as §1

ETV3 = molecular target: T9, ETV3 (Homo sapiens, UniProt P41162-2 1-143)
T9 sequence: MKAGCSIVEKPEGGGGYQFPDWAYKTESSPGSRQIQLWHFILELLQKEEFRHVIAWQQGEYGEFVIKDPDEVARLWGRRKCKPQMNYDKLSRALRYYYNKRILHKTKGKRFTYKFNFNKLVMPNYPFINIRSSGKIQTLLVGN
How it was run: as §1

ETV5, sequence (P41161 whole entry): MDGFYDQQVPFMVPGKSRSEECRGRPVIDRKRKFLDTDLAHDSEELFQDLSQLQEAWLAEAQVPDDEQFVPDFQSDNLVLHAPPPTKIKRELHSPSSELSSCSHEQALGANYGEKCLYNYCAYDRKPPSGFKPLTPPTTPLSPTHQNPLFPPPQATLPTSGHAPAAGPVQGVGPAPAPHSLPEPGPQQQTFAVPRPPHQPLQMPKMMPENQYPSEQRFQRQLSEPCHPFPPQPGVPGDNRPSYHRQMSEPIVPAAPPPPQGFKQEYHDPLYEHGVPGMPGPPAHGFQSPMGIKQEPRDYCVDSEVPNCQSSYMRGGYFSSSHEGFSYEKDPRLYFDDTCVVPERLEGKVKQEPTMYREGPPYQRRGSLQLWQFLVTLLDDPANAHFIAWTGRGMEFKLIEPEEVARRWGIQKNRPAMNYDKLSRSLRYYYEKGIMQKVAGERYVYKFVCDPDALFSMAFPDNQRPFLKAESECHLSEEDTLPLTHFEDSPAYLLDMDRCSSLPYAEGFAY
ELF4, sequence (Q99607 whole entry): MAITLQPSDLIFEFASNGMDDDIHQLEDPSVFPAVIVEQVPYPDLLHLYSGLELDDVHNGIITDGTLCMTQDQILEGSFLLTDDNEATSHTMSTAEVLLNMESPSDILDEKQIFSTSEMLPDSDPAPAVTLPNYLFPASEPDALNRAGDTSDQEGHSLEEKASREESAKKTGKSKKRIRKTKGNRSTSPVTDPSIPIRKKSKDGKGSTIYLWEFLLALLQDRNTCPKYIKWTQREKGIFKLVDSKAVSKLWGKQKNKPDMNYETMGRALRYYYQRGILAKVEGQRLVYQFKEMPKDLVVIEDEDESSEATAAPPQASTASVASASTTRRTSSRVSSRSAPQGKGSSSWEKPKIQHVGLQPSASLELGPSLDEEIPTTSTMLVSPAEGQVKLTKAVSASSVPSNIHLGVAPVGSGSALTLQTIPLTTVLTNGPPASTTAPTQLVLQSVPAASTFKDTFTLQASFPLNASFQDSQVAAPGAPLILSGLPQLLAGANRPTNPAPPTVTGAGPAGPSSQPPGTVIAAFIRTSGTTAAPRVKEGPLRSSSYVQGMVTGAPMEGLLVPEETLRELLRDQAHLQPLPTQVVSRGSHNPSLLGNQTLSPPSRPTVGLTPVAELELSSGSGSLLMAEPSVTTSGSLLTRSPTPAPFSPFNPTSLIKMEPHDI
ELF1, sequence (P32519 whole entry): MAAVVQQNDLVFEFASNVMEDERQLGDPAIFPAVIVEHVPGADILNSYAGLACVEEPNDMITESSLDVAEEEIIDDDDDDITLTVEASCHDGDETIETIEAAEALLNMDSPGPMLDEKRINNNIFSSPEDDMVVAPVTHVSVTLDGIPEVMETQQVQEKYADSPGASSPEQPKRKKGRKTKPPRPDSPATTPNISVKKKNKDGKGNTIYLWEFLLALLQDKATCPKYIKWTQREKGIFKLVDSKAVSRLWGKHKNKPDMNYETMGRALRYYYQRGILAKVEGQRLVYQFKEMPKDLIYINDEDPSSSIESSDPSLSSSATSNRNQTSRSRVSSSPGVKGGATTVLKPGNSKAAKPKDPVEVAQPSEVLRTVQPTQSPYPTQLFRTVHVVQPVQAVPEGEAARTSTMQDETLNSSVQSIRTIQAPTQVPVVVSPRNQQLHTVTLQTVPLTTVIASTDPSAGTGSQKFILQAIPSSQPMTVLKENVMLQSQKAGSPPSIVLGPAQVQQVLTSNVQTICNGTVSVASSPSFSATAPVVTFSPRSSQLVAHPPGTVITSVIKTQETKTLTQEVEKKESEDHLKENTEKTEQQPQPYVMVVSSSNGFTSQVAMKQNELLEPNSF
SPIB, sequence (Q01892 whole entry): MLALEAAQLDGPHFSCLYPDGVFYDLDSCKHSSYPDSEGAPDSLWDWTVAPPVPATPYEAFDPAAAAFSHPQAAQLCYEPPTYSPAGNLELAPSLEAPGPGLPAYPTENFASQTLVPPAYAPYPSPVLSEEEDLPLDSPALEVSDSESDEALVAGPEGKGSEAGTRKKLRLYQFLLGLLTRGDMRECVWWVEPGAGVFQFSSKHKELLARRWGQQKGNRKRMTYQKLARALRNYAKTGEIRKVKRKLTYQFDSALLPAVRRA
ETV1, sequence (P50549 whole entry): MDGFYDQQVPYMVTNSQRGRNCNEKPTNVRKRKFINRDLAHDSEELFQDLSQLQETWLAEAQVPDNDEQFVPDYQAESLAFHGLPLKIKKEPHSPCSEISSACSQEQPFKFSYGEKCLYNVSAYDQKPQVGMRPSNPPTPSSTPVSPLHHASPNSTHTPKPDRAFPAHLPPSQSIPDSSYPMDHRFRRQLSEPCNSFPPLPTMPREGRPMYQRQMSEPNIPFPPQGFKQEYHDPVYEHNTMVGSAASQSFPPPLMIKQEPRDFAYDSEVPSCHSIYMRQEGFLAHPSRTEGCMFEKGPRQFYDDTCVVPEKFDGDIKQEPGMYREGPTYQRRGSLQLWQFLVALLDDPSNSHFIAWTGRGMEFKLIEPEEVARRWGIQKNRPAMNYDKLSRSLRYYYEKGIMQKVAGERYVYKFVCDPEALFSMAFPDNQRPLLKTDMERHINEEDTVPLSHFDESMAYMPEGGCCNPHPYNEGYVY

CACGCA
binding signal (ELK1): 1.01 fold enrichment (6-mer frequency, TF over GST control)
binding signal (GABPA): 1.02 fold enrichment (6-mer frequency, TF over GST control)
binding signal (ELF1): 1.05 fold enrichment (6-mer frequency, TF over GST control)
binding signal (EHF): 1.01 fold enrichment (6-mer frequency, TF over GST control)
binding signal (SPIB): 1.01 fold enrichment (6-mer frequency, TF over GST control)
binding signal (FEV): 1.02 fold enrichment (6-mer frequency, TF over GST control)
binding signal (ETV5): 1.05 fold enrichment (6-mer frequency, TF over GST control)
binding signal (ELF4): 1.03 fold enrichment (6-mer frequency, TF over GST control)
binding signal (ELK4): 1.11 fold enrichment (6-mer frequency, TF over GST control)
binding signal (ETV2): 1.18 fold enrichment (6-mer frequency, TF over GST control)
binding signal (ELF3): 1.04 fold enrichment (6-mer frequency, TF over GST control)
binding signal (ETV1): 1.09 fold enrichment (6-mer frequency, TF over GST control)
binding signal (ETS2): 1.03 fold enrichment (6-mer frequency, TF over GST control)
binding signal (ETV3): 1.07 fold enrichment (6-mer frequency, TF over GST control)
